Test systems include NCI-H23 lung; NCI-H226 lung; NCI-H322M lung; HOP-62 NSCLC; NCI-H460 lung; HOP-92 NSCLC; NCI-H522 lung; A549/ATCC NSCLC; 786-0 renal; COLO 205 colon.
Assay in all cases: NCI-60 one-dose screen, 48 h (100 = growth as untreated, 0 = no growth, -100 = all killed)
Common to all, as to details: 10 µM unless noted

Consider 13 compounds from PubChem BioAssay (NCI).

This is part of a sample that, as a whole, favours compounds with a hit. Of some 83,000 tested, about 20% had one in any assay.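 A percent growth of 40 corresponds to 60% growth inhibition; 0 means no net growth; -100 means all cells died. Active threshold: below 10.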 A number with no mark means an inactive call. Active and inactive are the calls of the source.

Regarding `C[C@@H]1CCC2[C@@H](C)[C@H](OC(=O)CCC(=O)NCCNC(=O)Cc3cc(=O)oc4cc(N(C)C)ccc34)O[C@@H]3O[C@]4(C)CC[C@@H]1C23OO4` (stereo not given in full), the growth is 21.5% in the assay with NCI-H23 lung; 65.3% in the assay on NCI-H226 lung; 79.2% in the assay with NCI-H322M lung; 82.8% in the assay with HOP-62 NSCLC; 39.4% in the assay with NCI-H460 lung; 29.3% in the assay on HOP-92 NSCLC. In addition, the growth was -4.8% (active) in the assay with NCI-H522 lung, 51.4% in the assay on A549/ATCC NSCLC, 36.7% with 786-0 renal and 47.6% with COLO 205 colon.

`C=C(C)[C@@]12OC3(/C=C/C=C/CCCCC)O[C@@H]1[C@@H]1[C@@H]4O[C@]4(CO)[C@@H](O)[C@]4(O)C(=O)C(C)=C[C@H]4[C@@]1(O3)[C@H](C)[C@H]2OC(=O)c1ccccc1`: the growth with NCI-H23 lung was 46.3%; with NCI-H226 lung, 79.2%; with NCI-H322M lung, 76.6%; in the assay with HOP-62 NSCLC it was 22.5%; in the assay on NCI-H460 lung it was 22.1%; in the assay with HOP-92 NSCLC, 35.1%. For the same compound, the growth in the assay on NCI-H522 lung is 78.8%; in the assay with A549/ATCC NSCLC, 32.8%; in the assay with 786-0 renal, 45.8%; in the assay on COLO 205 colon it was 4.17% (active).

For the compound `CCOC(=O)[C@@H](C)C[C@H](Cc1ccccc1)NC(=O)c1nc([C@@H](C[C@H](C(C)C)N(C)C(=O)[C@@H](NC(=O)[C@H]2CCCCN2C)C(C)C)OC(C)=O)sc1CCOCc1ccccc1`, the growth is 14.7% in the assay with NCI-H23 lung; -80.6% (active) in the assay on NCI-H226 lung; 11.9% in the assay with NCI-H322M lung; -42.7% (active) in the assay with HOP-62 NSCLC; -54.8% (active) in the assay on NCI-H460 lung; -16.5% (active) in the assay on HOP-92 NSCLC. The growth in the assay with NCI-H522 lung was -49.2% (active); with A549/ATCC NSCLC it was -31.1% (active); in the assay with 786-0 renal, -38.6% (active); in the assay with COLO 205 colon, -70.9% (active).

Take `Clc1cccc(Cl)c1Cl`: the growth in the assay on NCI-H23 lung was 102%; in the assay with NCI-H226 lung it was 101%; in the assay with NCI-H322M lung, 99.5%; in the assay with HOP-62 NSCLC it was 99%; in the assay with NCI-H460 lung, 107%; in the assay with HOP-92 NSCLC, 113%. The growth was 65.1% in the assay with NCI-H522 lung, 85.9% in the assay on A549/ATCC NSCLC, 96.1% in the assay with 786-0 renal and 122% in the assay on COLO 205 colon.

Turning to `O=C(Nc1ccncc1F)c1cn(CC2CC2)c2ccccc12`, the growth in the assay on NCI-H23 lung was 101%; in the assay on NCI-H226 lung, 83.7%; in the assay with NCI-H322M lung, 109%; in the assay on HOP-62 NSCLC, 108%; in the assay with NCI-H460 lung, 101%; in the assay on HOP-92 NSCLC, 123%. Besides, the growth in the assay on NCI-H522 lung is 92.3%; with A549/ATCC NSCLC, 98.5%; in the assay with 786-0 renal, 97.6%; with COLO 205 colon it was 112%.

In the case of `Nc1ccc(-c2nc3cc(F)ccc3[se]2)cc1F`, the growth was 33.9% with NCI-H23 lung; -13.2% (active) in the assay on NCI-H226 lung; 72.6% in the assay on NCI-H322M lung; 51.4% in the assay on HOP-62 NSCLC; 11.7% in the assay with NCI-H460 lung; 66% in the assay on HOP-92 NSCLC. Moreover, the growth was 64.2% in the assay with NCI-H522 lung, 39.9% with A549/ATCC NSCLC, 101% in the assay with 786-0 renal and 56.2% in the assay on COLO 205 colon.

Consider `COC(=O)[C@@H](C)C[C@H](Cc1ccccc1)NC(=O)c1csc([C@@H](C[C@H](C(C)C)N(C)C(=O)[C@@H](NC(=O)CN(C)C)C2CC2)OC(C)=O)n1`, for which the growth in the assay with NCI-H23 lung is 25%; in the assay on NCI-H226 lung, 19.1%; with NCI-H322M lung it was 47.7%; in the assay with HOP-62 NSCLC, 19.1%; in the assay on NCI-H460 lung, 10.3%; in the assay on HOP-92 NSCLC, 26.4%. The growth was -44.7% (active) in the assay with NCI-H522 lung, 13.5% with A549/ATCC NSCLC, 21% in the assay on 786-0 renal and -72.8% (active) in the assay on COLO 205 colon.

On to `CC1(C)[C@H](O)[C@H](F)C[C@@]2(C)Oc3ccc(C(=O)Nc4ccc5c(c4)NC(=O)C54CCN(CCCCC#N)CC4)cc3C[C@H]12`, for which the growth in the assay with NCI-H23 lung was 55.4%; with NCI-H226 lung it was 69.9%; in the assay on NCI-H322M lung it was 91.9%; with HOP-62 NSCLC, 12.8%; with NCI-H460 lung, 21.3%; in the assay with HOP-92 NSCLC, 41.7%. In addition, the growth in the assay on NCI-H522 lung was -4.72% (active); in the assay with A549/ATCC NSCLC, 19.5%; in the assay on 786-0 renal, 21.5%; with COLO 205 colon, -23.7% (active).

As to `C/C1=C/C(=O)O[C@@H]2C[C@@H](CC[C@H](C)/C=C\C=C\CC1)O[C@@](O)([C@@H]1CSC(=O)N1CO)C2`, the growth is 13.9% in the assay with NCI-H23 lung; 46.1% in the assay with NCI-H226 lung; 41.7% in the assay on NCI-H322M lung; -25.7% (active) with HOP-62 NSCLC; 26.9% in the assay with NCI-H460 lung; -82.5% (active) in the assay with HOP-92 NSCLC. For the same compound, the growth was -52.3% (active) with NCI-H522 lung, 20.3% in the assay on A549/ATCC NSCLC, 6.79% (active) in the assay with 786-0 renal and -55.5% (active) in the assay on COLO 205 colon.

On to `O=C(N/N=C/c1ccc(N(CCCl)CCCl)cc1)c1cccc2ccccc12`, for which the growth in the assay with NCI-H23 lung was 85.7%; with NCI-H226 lung it was 74.3%; in the assay with NCI-H322M lung, 102%; in the assay on HOP-62 NSCLC, 59.5%; in the assay on NCI-H460 lung it was 47%; in the assay on HOP-92 NSCLC it was 55.5%. Besides, the growth with NCI-H522 lung was 47.9%; with A549/ATCC NSCLC it was 58.4%; in the assay with 786-0 renal it was 74.2%; with COLO 205 colon, 86.3%.

Regarding `CN(C)C(=O)Oc1ccccc1-c1ccccc1`, the growth is 102% in the assay on NCI-H23 lung; 96.4% with NCI-H226 lung; 111% with NCI-H322M lung; 98.6% in the assay with HOP-62 NSCLC; 109% in the assay on NCI-H460 lung; 95.7% with HOP-92 NSCLC. In addition, the growth with NCI-H522 lung is 101%; with A549/ATCC NSCLC it was 87.7%; in the assay with 786-0 renal, 106%; in the assay with COLO 205 colon, 103%.

Take `c1ccc(CSC(c2ccccc2)c2ccccc2)cc1`: the growth in the assay with NCI-H23 lung is 101%; in the assay with NCI-H226 lung, 111%; in the assay on NCI-H322M lung it was 119%; in the assay on HOP-62 NSCLC it was 116%; in the assay on NCI-H460 lung it was 105%; in the assay on HOP-92 NSCLC it was 76.2%. Also, the growth in the assay with NCI-H522 lung is 97.6%; in the assay with A549/ATCC NSCLC, 103%; with 786-0 renal, 91.3%; in the assay on COLO 205 colon it was 101%.

As for `CCCC[C@H](NC(=O)[C@H]1CCCCN1C)C(=O)N(C)[C@H](C[C@@H](OC(C)=O)c1nc(C(=O)N[C@@H](Cc2ccccc2)C[C@H](C)C(=O)OCC)cs1)C(C)C`, the growth in the assay on NCI-H23 lung is 27.1%; in the assay with NCI-H226 lung, 32.8%; in the assay with NCI-H322M lung, 32.9%; in the assay with HOP-62 NSCLC, 18.1%; in the assay on NCI-H460 lung, 6.75% (active); in the assay with HOP-92 NSCLC, 18.1%. For the same compound, the growth in the assay with NCI-H522 lung is -25% (active); in the assay with A549/ATCC NSCLC, 11%; with 786-0 renal, 3.81% (active); in the assay on COLO 205 colon, -69.9% (active).
